Screening data as filed in PubChem.
A selection: hits, their analogues and other compounds. The true share with any hit is near 9.3%.
HCV inhibitor = qHTS Assay for Inhibitors of Hepatitis C Virus (HCV); Potency, µM (doses to about 41.8 µM), without a hit: at the highest dose activity change, negative = inhibition, usual class: inhibitors; Huh7.5.1 HCVcc-Cre infection, luciferase reporter, 44 h; 340,000 tested, 3.4% active; AID 651820, 2012; note: potency is the fitted concentration of half-maximal effect
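1,000 cells/well; 4 h culture; + compound; + HCVcc-Cre (~0.5 moi); 44 h; luciferase substrate, RT 15 min; read 15 sec.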
HCMV inh = qHTS Assay for inhibitors of the human cytomegalovirus (HCMV). HFF cells, HCMV-luciferase reporter, 72 h; stronger effect = lower value. activity change, negative = inhibition, % at 57.5 µM. 410,000 tested, 4.5% active; in the data active = activity change below about -60%; inconclusive = no clear call, values can overlap the other calls; inactive = above about -39%
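Luciferase read-out from HCMV-luciferase-infected HFFs (MOI 1 PFU/cell) 72 h post infection at 37C; compounds added after 16 h cell attachment; activity normalized between buffer-only basal and Salinomycin (10uM) inhibitor controls.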
Vaccinia Venus = qHTS for Stage-Specific Inhibitors of Vaccinia Orthopoxvirus: Venus Reporter Primary qHTS. Vaccinia virus Venus reporter expression, fluorescence. Potency, µM (series often up to 36.5 µM), without a hit: at the highest dose activity change, negative = inhibition, hits mostly inhibitors. 330,000 tested, 0.46% active; calls by dose curve; tested in A549 cells; note: potency is the fitted concentration of half-maximal effect; nearly all actives have a fitted effect of over 30% in size
VACV mCherry inh = qHTS for Stage-Specific Inhibitors of Vaccinia Orthopoxvirus: mCherry Reporter Primary qHTS | Potency, µM (doses to about 36.5 µM), inactives show at the highest dose activity change, negative = inhibition, usual class: inhibitors | AID 720579, 2013 | Vaccinia virus mCherry reporter infection, fluorescence | 310,000 tested, 0.63% active; calls by dose curve; tested in A549 cells; note: potency is the fitted concentration of half-maximal effect; nearly all actives have a fitted effect of over 35% in size
Sm TGR block = qHTS Assay for the Inhibitors of Schistosoma Mansoni Peroxiredoxins. purified TGR, DTNB reduction, TNB absorbance 405 nm. Schistosoma mansoni thioredoxin glutathione reductase (TGR), Q962Y6. Potency, µM (top dose mostly 114 µM), for inactives: at the highest dose activity change, negative = inhibition, actives largely listed as inhibitors. 360,000 tested, 3% active; note: potency is the fitted concentration of half-maximal effect; nearly all actives have a fitted effect of over 60% in size
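Kinetic colorimetric format: TGR-catalysed, NADPH-driven DTNB reduction monitored via TNB absorbance. Enzyme dispensed at 20 nM; compound exposure 15 min at room temperature before reaction start.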
FMDV antiviral = High Throughput Screening for Foot and Mouth Disease Virus Antivirals; FMDV antiviral cell-based qHTS; Potency, µM (top dose mostly 57.9 µM), inactives show at the highest dose activity change, negative = inhibition, actives largely listed as inhibitors; 410,000 tested, 1.2% active; AID 1159524, 2015; calls by dose curve; tested in HEK293T cells; note: read-out not given here; potency is the fitted concentration of half-maximal effect; nearly all actives have a fitted effect of over 45% in size
Starred values were filed as active, the others as inactive; [ ] = dose if it differs, or a comment. Unless noted, calls come from the whole dose curve; as a rule, active = well fitted curve in the direction sought with a large enough effect; inconclusive = small, poorly fitted or top-dose-only effect, or another doubt; inactive = no such curve, though single readings can be large; an effect the other way counts as inactive or inconclusive. % is set by controls: 0 for no effect and ±100 for the full control effect.

For O=C(NCc1cccnc1)C1CCC(c2ccc(Cl)cc2)CC1 (centres undefined) the results were HCV inhibitor 7.9µM*, HCMV inh inconclusive, Vaccinia Venus -28%, VACV mCherry inh inconclusive, Sm TGR block 16% and FMDV antiviral inconclusive.
For CC(=O)NC(CC(=O)Nc1ccc(S(=O)(=O)N2CCCC2)cc1)c1ccccc1 (centres undefined) the results were HCV inhibitor -4%, HCMV inh 14, Sm TGR block -28% and FMDV antiviral -19%.
Cc1ccc(C(=O)NCC(=O)OCc2c(F)cccc2Cl)cc1 was read as HCV inhibitor 5%, HCMV inh inconclusive, Vaccinia Venus -4%, VACV mCherry inh -12%, Sm TGR block 2% and FMDV antiviral 39%.
COc1ccc(-c2nc3oc4cc(OC)ccc4c(=O)c3c(=O)n2Cc2ccco2)cc1 was read as HCV inhibitor inconclusive, HCMV inh -15, Sm TGR block 20µM* and FMDV antiviral -16%.
Screening CNc1ccc([N+](=O)[O-])cc1-c1nc2ccccc2[nH]c1=O returned HCV inhibitor 1%, HCMV inh 9, Vaccinia Venus -15%, VACV mCherry inh inactive, Sm TGR block 1% and FMDV antiviral -14%.
Screening CCCOc1ccc(CC2CCC(=O)NC2=O)cc1 (centres undefined) returned HCV inhibitor 8%, HCMV inh -69*, Sm TGR block -24% and FMDV antiviral 11µM*.
For COc1ccc(C2/C=C\CN(C(=O)CC(C)C)CC(=O)N2Cc2ccc(F)cc2)cc1 (centres undefined) the results were HCV inhibitor 16%, HCMV inh 4, Vaccinia Venus -10%, VACV mCherry inh -20%, Sm TGR block -9% and FMDV antiviral 21%.
`COc1ccccc1NC(=O)NCCN1CCN(c2cccc(Cl)c2)CC1` gave HCV inhibitor 2%, HCMV inh 40, Vaccinia Venus 0%, VACV mCherry inh -13%, Sm TGR block 8% and FMDV antiviral -24%.
CCC(OC(=O)CC1Sc2ccccc2NC1=O)C(=O)NCC1CCCO1 (centres undefined) was read as HCV inhibitor 6%, HCMV inh 30, Vaccinia Venus -13%, VACV mCherry inh 7% and Sm TGR block 25µM*.
Screening CC(C)c1nc(SCC(=O)N2CCCc3ccccc32)c2c(=O)n(C)c(=O)n(C)c2n1 returned HCV inhibitor 10µM*, HCMV inh -29, Vaccinia Venus inconclusive, VACV mCherry inh inconclusive, Sm TGR block -5% and FMDV antiviral inconclusive.
O=C(CCl)Nc1nc(-c2ccco2)c(-c2ccco2)s1 was read as HCV inhibitor inconclusive, HCMV inh -69*, Vaccinia Venus -14%, VACV mCherry inh -17%, Sm TGR block 0.4µM* and FMDV antiviral -29%.
For O=[N+]([O-])c1ccc(N2CCN(CCOc3nonc3-c3ccccc3)CC2)c(Cl)c1 the results were HCV inhibitor 6.3µM*, HCMV inh 7, Vaccinia Venus -13%, VACV mCherry inh inactive and Sm TGR block 0%.
Screening CCOC(=O)N1CCc2c(sc(NCc3ccc(N(CC)CC)cc3)c2C(=O)Nc2cc(OC)ccc2OC)C1 returned HCMV inh -4, Vaccinia Venus 12%, VACV mCherry inh 3%, Sm TGR block -19% and FMDV antiviral 3%.
Screening COc1cc(CN(C(C)=O)c2ccccc2C(=O)O)ccc1[N+](=O)[O-] returned HCV inhibitor 28%, HCMV inh -63*, Vaccinia Venus -11%, VACV mCherry inh inactive and FMDV antiviral -6%.
COc1ccc(C(=O)NNC(=O)C(=O)/C=C(\O)c2ccc(C)cc2)cc1 was read as HCV inhibitor -14%, HCMV inh -6, Vaccinia Venus -6%, VACV mCherry inh -10%, Sm TGR block -13% and FMDV antiviral -11%.
Screening Cc1ccc(NS(=O)(=O)c2ccc(-n3cccn3)cc2)cc1Cl returned HCMV inh -33, Vaccinia Venus -9%, VACV mCherry inh inconclusive, Sm TGR block 6% and FMDV antiviral 34%.
Cc1ccc(CN2C(=O)CC(Nc3ccc(N4CCOCC4)cc3)C2=O)cc1 (centres undefined) was read as HCV inhibitor 14%, HCMV inh 3, Sm TGR block 40µM* and FMDV antiviral 1%.
Screening COC(=O)NC(NS(=O)(=O)c1ccccc1)(C(=O)OC)C(F)(F)F (centres undefined) returned HCV inhibitor 13%, HCMV inh 48, Vaccinia Venus -2%[7.34 µM], VACV mCherry inh -14%[7.34 µM], Sm TGR block 9% and FMDV antiviral -16%.
Screening CCS(=O)(=O)c1ncc(Cl)c(C(=O)N(Cc2ccccc2)Cc2ccco2)n1 returned HCMV inh -99*, Vaccinia Venus -10%[7.34 µM], VACV mCherry inh -14%[7.34 µM], Sm TGR block 8.9µM* and FMDV antiviral 14µM*.
For COc1ccc(Nc2nc(-c3cccs3)nc3ccccc23)cc1S(=O)(=O)N1CCOCC1 the results were HCV inhibitor 2.8µM*, HCMV inh inconclusive, Vaccinia Venus inconclusive, VACV mCherry inh inconclusive and FMDV antiviral inconclusive.
N#CCc1c(C#N)c(N)nc(Nc2ccccc2)c1C#N was read as HCV inhibitor 6%, HCMV inh -16, Vaccinia Venus -11%[7.34 µM], VACV mCherry inh inactive[7.34 µM], Sm TGR block 20µM* and FMDV antiviral -20%.
CCCCCNC(=O)c1ccc(NS(=O)(=O)c2ccc3[nH]c(=O)[nH]c3c2)cc1 was read as HCV inhibitor 3%, HCMV inh -95*, Vaccinia Venus -12%, VACV mCherry inh inactive, Sm TGR block 25µM* and FMDV antiviral -9%.
`COc1ccccc1C(=O)Nc1ccc(S(=O)(=O)NC2=NCCCCC2)cc1` gave HCV inhibitor -25%, HCMV inh -60*, Vaccinia Venus -11%, VACV mCherry inh inactive, Sm TGR block -1% and FMDV antiviral 7%.
`Cc1ccc(C(=O)/C=C/Nc2ccccn2)cc1` gave HCV inhibitor inconclusive, HCMV inh inconclusive, Vaccinia Venus -13%, VACV mCherry inh -6% and FMDV antiviral 2.5µM*.
O=C(CNC(=O)c1ccco1)OCc1ccc(Br)cc1 was read as HCV inhibitor 2%, Vaccinia Venus 2%, VACV mCherry inh inactive, Sm TGR block -29% and FMDV antiviral -11%.
CCCCCCN1C2=NCCCN2c2ccccc21 was read as HCV inhibitor inconclusive, HCMV inh inconclusive, Sm TGR block 6% and FMDV antiviral inconclusive.
For O=C(COC(=O)c1c2c(nc3ccccc13)CCN(Cc1ccccc1)C2)Nc1c(F)cccc1F the results were HCV inhibitor inconclusive, HCMV inh -96*, Vaccinia Venus -18%, VACV mCherry inh inconclusive, Sm TGR block 4% and FMDV antiviral -15%.
